# Bioassay records: PubChem BioAssay, several laboratories
# This is a sample that favours compounds with a hit; in the whole collection about 4.3% have one here.
# ADAM17 inh: ADAM17 inhibition, QFRET primary screen; P78536; recombinant ADAM17, EDANS/DABCYL FRET peptide cleavage; inhibition, % at 6.95 µM; 0.83% of 370,000 active; AID 720648;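 active = inhibition above the mean of compounds lying between control limits plus 3 SD, set per campaign, cut at about 8.5% in these data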;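 note: 0% = DMSO-only wells as the low control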
# GRIN3A LBD mod: NR3A (human) ligand-binding domain modulation; NR3A LBD differential scanning fluorimetry, Tm shift; 0% = protein alone, 100% = glycine-bound protein; Tm shift relative to glycine control, % at 25 µM; 2.5% of 340,000 active; AID 1259313;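 active = melting temperature shift of at least 10% of the positive control shift, at one fixed dose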
# FAS-TE inh: FAS thioesterase (human) inhibition | P49327 | recombinant FAS-TE, OMFH fluorogenic substrate, fluorescence endpoint | inhibition, % at 15 µM | 0.67% of 360,000 active | AID 602261;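 active = compounds whose normalised, plate-corrected inhibition of enzyme fluorescence in the single-dose primary screen is 50% or more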;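 note: 0% = DMSO with enzyme and 100% = substrate without enzyme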
# ADAM10 inh: inhibitors of human ADAM10. O14672. recombinant ADAM10, EDANS/DABCYL FRET peptide cleavage, 3 h. inhibition, % at 7 µM. 0.62% of 370,000 active;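 active = inhibition above a per-campaign cutoff equal to the mean of compounds falling between control-based bounds plus 3 SD, cut at about 20% in these data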;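 note: 0% = DMSO wells while the 100% control is not disclosed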
# Target sequence (O14672 214-748 limits assumed): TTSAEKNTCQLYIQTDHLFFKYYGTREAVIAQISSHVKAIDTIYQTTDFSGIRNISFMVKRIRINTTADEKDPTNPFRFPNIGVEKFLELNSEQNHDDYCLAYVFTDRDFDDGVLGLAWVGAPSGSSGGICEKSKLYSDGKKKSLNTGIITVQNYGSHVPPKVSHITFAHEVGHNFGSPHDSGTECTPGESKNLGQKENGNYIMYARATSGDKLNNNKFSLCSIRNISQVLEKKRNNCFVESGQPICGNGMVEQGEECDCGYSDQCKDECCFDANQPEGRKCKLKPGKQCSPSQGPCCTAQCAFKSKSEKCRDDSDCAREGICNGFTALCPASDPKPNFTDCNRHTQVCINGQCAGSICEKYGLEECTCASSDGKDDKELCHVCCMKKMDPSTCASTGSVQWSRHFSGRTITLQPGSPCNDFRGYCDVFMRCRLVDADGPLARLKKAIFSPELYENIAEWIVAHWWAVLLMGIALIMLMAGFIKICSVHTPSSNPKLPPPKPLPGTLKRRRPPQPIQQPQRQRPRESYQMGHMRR
# HGIII-sPLA2 inh: Inhibits HGIII-sPLA2 liposome hydrolysis, primary screen | Q9NZ20 | QFRET BODIPY PC-A2 liposome hydrolysis, fluorescence | inhibition, % at 12.2 µM | 0.56% of 370,000 active;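 active = inhibition above mean plus 3 SD of compounds lying within the high and low control bounds, cut at about 19% in these data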;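 note: 0% = median of test compound wells and 100% = no enzyme DMSO wells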
# ADAM10 confirm: human ADAM10 inhibition, confirmation; shares compounds with ADAM10 inh; ADAM10 QFRET peptide cleavage, EDANS fluorescence; inhibition, % at 6.95 µM; 1% of 2,100 active;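 active = inhibition above about 20% chosen separately for each screening run, limit read from the data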;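 note: 0% = DMSO wells and 100% = marimastat wells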
# ADAM17 ctr: inhibits human ADAM17 in ADAM10 exosite counter-screen. shares compounds with ADAM10 inh. ADAM17 QFRET peptide cleavage, EDANS fluorescence. inhibition, % at 6.95 µM. 0.5% of 2,100 active. AID 743214;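 active = mean triplicate inhibition above the solvent-only control wells' mean plus 3 SD, cut at about 12% in these data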;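 note: 0% = DMSO wells and 100% = marimastat wells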
# Active calls of the source: *; i = inactive; / = not tested or not shown.
SMILES,ADAM17 inh,GRIN3A LBD mod,FAS-TE inh,ADAM10 inh,HGIII-sPLA2 inh,ADAM10 confirm,ADAM17 ctr
OCCCn1c(CCNc2nc(-c3ccc(F)cc3)cs2)nc2cc(C(F)(F)F)ccc21,6.5,1.2,22.4,21.2*,-10.2,5.1,0.9
Cc1ccccc1-n1nc(-c2ccc(N)cc2)cc1N,5.8,-3.8,-5.1,41.9*,11.1,3.1,-0.1
Cc1cc(C)c(OCC(=O)Nc2cccc(NC(=O)c3ccco3)c2)c(Br)c1,7.5,-10.3,29.7,21.0*,-27.3,6.2,2.4
Cn1cccc1CC(=O)NN=Cc1cccc(F)c1,-2.6,/,/,-0.4,-4.3,/,/
COc1ccc(S(=O)(=O)NCC(=O)N(Cc2ccco2)C(C(=O)NC(C)(C)C)C(C)C)cc1 (configuration not stated),-0.2,-2.0,-2.0,20.4*,2.3,1.2,0.4
CCN1C(=O)[C@H]2[C@@H](c3ccc(-c4cccc(Cl)c4)cc3)N[C@@](C)(C(=O)OC)[C@H]2C1=O,5.5,-7.3,13.7,23.5*,-34.8,-0.6,-0.1
COc1cc(/C=C2\SC(=Nc3ccc(O)cc3)NC2=O)cc(OC)c1OC,-6.5,-5.1,/,-3.0,-5.6,/,/
CCCCCCn1c(=O)n2n(c1=O)[C@@H]1CN(S(=O)(=O)c3ccc(C)cc3)C[C@]1(O)[C@@H](OC(=O)NCc1ccccc1F)C2,5.4,/,18.3,7.9,-34.8,/,/
COc1cc(CNn2c(C)n[nH]c2=S)cc(Cl)c1OCc1ccccc1,5.1,-4.2,2.4,28.1*,10.3,-0.5,0.0
N#Cc1c(NC(=O)CCn2cnc3ccccc3c2=O)oc(-c2ccccc2)c1-c1ccccc1,6.5,-5.1,17.7,20.1*,-46.8,15.9,5.7
S=C(NCc1ccccc1)Nc1ccc(Cl)cc1,0.3,-1.6,8.3,3.3,-6.3,/,/
Oc1ccc(/C=N/Nc2ccc(C(F)(F)F)cn2)c(O)c1,-4.4,/,9.8,-9.5,-27.6,/,/
Cc1c(Cl)cccc1NC(=O)CNC(=O)Cc1c[nH]c2ccccc12,0.1,0.2,-0.9,32.7*,-54.2,3.0,0.1
C=CCN=C1NC(c2cccc(F)c2)C(C(=O)OC)=C(C)N1C (configuration not stated),-5.6,/,/,-0.3,10.3,/,/
CCC(c1nnnn1C(C)C)N1CCN(C2CCCC2)CC1 (configuration not stated),0.7,-0.2,-5.6,73.5*,-5.2,-2.6,-0.2
Cc1cccc(NC(=O)Cn2nnc(-c3ccccc3F)n2)c1C,-2.0,/,/,6.5,-4.2,/,/
COC(=O)[C@]12C[C@H](CC(=O)N3CCC(c4ccccc4)CC3)C(=O)N(Cc3ccccc3)C1=C[C@H](COCc1ccccc1)O[C@@H]2C,8.1,/,/,23.9*,-15.4,4.7,1.3
O=C(Nc1cccc(Cl)c1)OCCN1CCCC12CCC(c1ccccc1)CC2 (configuration not stated),1.5,/,/,2.1,-15.8,/,/
CCOc1ccc(OCCC(=O)OCC(=O)Nc2ccc(C)c(S(=O)(=O)N3CCCCC3)c2)cc1,8.3,9.0,18.8,23.2*,-40.5,7.6,1.6
O=C(Nc1ccc(Cl)c([N+](=O)[O-])c1)C(Sc1ccccc1)c1ccccc1 (configuration not stated),11.5*,27.6*,44.1,26.2*,-18.9,8.4,2.9
O=C(Nc1ccc2ccccc2c1)NC1CCCCN(Cc2ccc(Cl)cc2)C1=O (configuration not stated),2.2,/,/,2.6,1.5,/,/
CC(C)(C)c1csc(NC(=O)c2ccccc2O)n1,-210.6,-4.5,1.1,i,-23.3,/,/
COC(=O)[C@]1(CC(C)C)N[C@H](c2ccc(-c3cccc(Cl)c3)cc2)[C@@H]2C(=O)N(C)C(=O)[C@@H]21,5.7,-0.3,35.4,22.5*,-0.2,7.9,1.8
O=C(Nc1nnc(C2CCCC2)s1)C1CCN(S(=O)(=O)c2ccc(Cl)cc2)CC1,-2.8,0.7,-5.0,10.8,0.2,/,/
CC(C)C(=O)NC(c1ccccc1)c1cc([N+](=O)[O-])c2cccnc2c1O (configuration not stated),7.7,-5.4,4.9,20.1*,11.9,9.9,4.3
SMILES,ADAM17 inh,GRIN3A LBD mod,FAS-TE inh,ADAM10 inh,HGIII-sPLA2 inh,ADAM10 confirm,ADAM17 ctr
O=C(Nc1ccc2c(c1)N(Cc1ccccc1)C(=O)c1ccccc1S2)NC1CC1,6.8,-1.6,13.6,21.3*,-44.3,3.6,1.0
COc1ccc(NC(=O)c2cc(S(=O)(=O)NCC3COc4ccccc4O3)ccc2F)cc1 (configuration not stated),6.0,2.8,13.7,11.7,-44.3,/,/
O=C(CSc1nc2ccccc2c(=O)n1-c1ccc(F)cc1F)NC1CC1,4.5,/,-6.5,-3.4,12.1,/,/
O=C(Nc1ccc(NS(=O)(=O)c2ccccc2)cc1)c1ccccc1,2.3,-5.8,1.8,3.2,-20.5,/,/
CC1(C(=O)NS(=O)(=O)c2ccc(C#N)cc2)CCN1C(=O)CCc1ccc(Cl)cc1Cl (configuration not stated),-2.3,/,42.1,-5.1,-7.1,/,/
C=CCN1[C@H](Cc2ccccc2)COc2cccc(N3CCCC3)c2S1(=O)=O,-2.2,/,/,-8.4,5.7,/,/
CN(C)S(=O)(=O)c1cccc(NC(=S)Nc2ccc(Cl)cc2Cl)c1,-0.7,1.9,5.9,-0.6,0.2,/,/
CCOC(=O)COc1ccc2c(c1)c(C(C)=O)c(C)n2-c1ccc(OC)cc1,6.8,-2.7,11.8,21.2*,2.8,3.2,0.9
CCCCCN(C(=O)Cc1c(C)n(CCCCC)c2ccccc12)c1ccc(Oc2cccnc2)c(C)c1,-2.8,/,/,-7.3,-1.1,/,/
O=C(NCCNc1ccc([N+](=O)[O-])cc1C(F)(F)F)c1cccc(F)c1,-1.8,-0.6,25.1,20.5*,7.4,0.7,0.1
c1ccc(-c2nnc3ccc(N4CCCC4)nn23)cc1,-6.6,-1.3,-3.6,-8.0,7.7,/,/
CCN(CC)C(=O)CSc1nnc(-c2ccc(C(C)(C)C)cc2)n1-c1ccc(Cl)cc1,7.0,/,/,8.7,-13.8,/,/
CC(=O)c1ccc(NC(=S)NC(C)c2ccc(Cl)cc2Cl)cc1 (configuration not stated),8.0,22.2*,39.8,23.9*,-45.8,4.2,1.2
O=c1[nH][nH]c2c1C(c1ccc(F)cc1)OC(CCc1ccccc1)C2 (configuration not stated),7.3,/,-12.8,20.0*,-51.1,2.5,0.7
C#CCN(C[C@@H]1[C@@H](OC(=O)NCc2ccc(OC)c(OC)c2)[C@@H](OC(=O)NCc2ccc(OC)c(OC)c2)Cn2c(=O)n(CCCCCC)c(=O)n21)S(=O)(=O)c1ccc(C)cc1,8.6,/,17.4,21.2*,-19.9,11.9,3.3
CCOc1ccc(NC(=S)Nc2cc(-c3ccccc3)[nH]n2)cc1,3.6,14.5*,12.4,23.1*,-4.3,6.0,1.1
